Out of some 69,000 compounds screened, about 8,600 (12%) showed an effect of 50% or more. This is one part of a sample in which strong results are shown more often than they occur.
These molecules were tested on Plasmodium berghei (assay: Screen against P. berghei liver stage (PbLuc), transformed with Luciferase, at 10uM). Details: tested at 10 uM.
Assay type: functional, HepG2

Going from `O=S(=O)(c1cccnc1)N1C[C@H]2CCC[C@@]2(COc2ccccn2)C1` to `CC(C)Oc1ccc(C(=O)N2CCCCC2Cn2cccn2)cn1` (configuration not stated), the INHIBITION falls from 38.5% to -21.645%.

Compared with `CCn1c(N)nc2cc(C(=O)NCCc3ccncc3)cnc21`, `CCn1cc(NC(=O)NCCc2ccc3c(c2)OCCO3)cn1` is lower in INHIBITION: -20% for the first, -27.8% for the second.

Going from `Nc1ccc(CC2CCCN(Cc3c[nH]cn3)C2)nn1` (configuration not stated) to `Cn1ccc(C(=O)N2CCC(Cc3cnc4[nH]ccc4c3)C2)n1` (configuration not stated), the INHIBITION falls from -4.87% to -77.5%.

Going from `COc1ccc(CN2CCn3cc(CN4CCCCC4)nc3C2)cc1` to `COc1ccc(NC2(C(=O)N3CCn4cncc4C3)CCCC2)cc1`, the INHIBITION rises from 0.79% to 18.5%.

First: CN(C)c1nc2c(c(=O)[nH]1)CCN(C(=O)c1c[nH]c(=O)c(Cl)c1)C2
Second: CN(C)c1nc2c(c(=O)[nH]1)CCN(C(=O)c1ccc(=O)[nH]c1)C2
The INHIBITION of the first is higher: 51.1% for the first, 4.1% for the second.

Compared with `CN(C)c1nc2c(c(=O)[nH]1)CCN(C(=O)C1CCCO1)C2` (configuration not stated), `CCCc1ccc(C(=O)N2CCc3c(nc(N(C)C)[nH]c3=O)C2)cc1` is higher in INHIBITION: 6.26% for the first, 23.3% for the second.

Compared with `Cc1nc(C(C)C)ncc1C(=O)N1CCc2c(nc(N(C)C)[nH]c2=O)C1`, `CN(C)c1nc2c(c(=O)[nH]1)CCN(C(=O)c1cccc3nccnc13)C2` is lower in INHIBITION: 50.1% for the first, 6.8% for the second.

First: O=C(c1cccnc1)N1CCc2c(nc(N3CCCC3)[nH]c2=O)C1
Second: O=c1[nH]c(-c2cccnc2)nc2c1CCN(S(=O)(=O)N1CCCC1)C2
The INHIBITION of the first is higher: 46% for the first, 23.6% for the second.

Compared with `O=C(c1ccc(=O)[nH]c1)N1CCc2c(nc(-c3cccnc3)[nH]c2=O)C1`, `NC(=O)c1cnc2n1CCN(C(=O)c1ccc(Cn3cccc3)cc1)C2` is lower in INHIBITION: 61.8% for the first, 15.5% for the second.

Going from `CCc1onc(C)c1C(=O)N1CCN(c2ncc3c(n2)CCOC3)CC1` to `Cc1cc(CN2CCN(C(=O)NCc3ccc(C)s3)CC2)no1`, the INHIBITION rises from 17.05% to 18.6%.

Compared with `Cc1n[nH]c(C)c1C1COCCN1C(=O)c1n[nH]c2ccccc12` (configuration not stated), `Cc1nn(C)c(C)c1C1CCCN1C(=O)c1cnccn1` (configuration not stated) is higher in INHIBITION: -2.25% for the first, 2.97% for the second.

Going from `O=c1[nH]nc(CCCN2CCOCC2)n1Cc1cccc(F)c1` to `CCn1ccnc1CN1CCN(CC(O)c2cccc(F)c2)CC1` (configuration not stated), the INHIBITION falls from 10.3% to -94.9%.

Going from `O=C(CCN1CCCCC1)Nc1c2c(cc3c1CCC3)CCC2` to `CC(=O)NC[C@]1(O)CCN(C(=O)c2ccc3c(c2)CCC3)C[C@H]1O`, the INHIBITION falls from 18.8% to 14.5%.

Compared with `Cn1cc(S(=O)(=O)NCC(C)(O)c2ccsc2)cn1` (configuration not stated), `Cn1cc(S(=O)(=O)NCc2ccsc2)cn1` is lower in INHIBITION: 16.3% for the first, -17.8% for the second.

Going from `Cn1cc(S(=O)(=O)NCCc2ccsc2)cn1` to `CC(O)(CCc1ccccc1)CNC(=O)c1ccsc1` (configuration not stated), the INHIBITION falls from 70.9% to 50.2%.

Compared with `CNc1nc(C(=O)N2CCCC(COc3ccc(F)cc3)C2)cs1` (configuration not stated), `CCOc1ccc(Cl)c(C(=O)N2CCCC(c3ccn[nH]3)C2)n1` (configuration not stated) is lower in INHIBITION: 44.9% for the first, -10.1% for the second.

Compared with `CCCC(=O)N(C)C(c1cccc(F)c1)c1ccccn1` (configuration not stated), `O=C(Nc1ccccn1)N(CCO)Cc1ccccc1Br` is lower in INHIBITION: 13.6% for the first, 10.2% for the second.

Compared with `Cc1nnc(NC(=O)CSCc2cc(=O)n3ccccc3n2)s1`, `CC(C)c1nnc(NC(=O)CSCc2cc(=O)n3ccccc3n2)s1` is higher in INHIBITION: 27.5% for the first, 38.9% for the second.

Compared with `Cc1cccn2c(=O)cc(CSCC(=O)Nc3nnc(C(C)C)s3)nc12`, `Cc1ccn2c(=O)cc(CSCC(=O)Nc3nnc(C(C)C)s3)nc2c1` is higher in INHIBITION: 14.7% for the first, 52.5% for the second.

Compared with `Cc1cccc2nc(CSCC(=O)Nc3nnc(C(C)C)s3)cc(=O)n12`, `Cc1ccc2nc(CSCC(=O)Nc3nnc(C(C)C)s3)cc(=O)n2c1` is higher in INHIBITION: 24.5% for the first, 50.2% for the second.

First: c1ncn(CC2CN(CCCOc3ccc4c(c3)OCO4)CCO2)n1 (configuration not stated)
Second: Fc1ccc(-c2nc(CN3CCCC3Cn3cncn3)co2)cc1F (configuration not stated)
The INHIBITION of the first is higher: 36.1% for the first, 33.7% for the second.

Going from `Cn1cnc2c1C(COCC1CCOCC1)CN(c1ncccn1)C2` (configuration not stated) to `CC(C)NC(=O)[C@@H]1CCO[C@@H]2CCN(c3ncccn3)C[C@@H]21`, the INHIBITION falls from 33.4% to 2.41%.

Going from `Cc1nc(O)c2nnn(C[C@H]3CCCN3C(=O)c3cccs3)c2n1` to `Oc1nc(C2CC2)nc2c1nnn2C1CCN(Cc2ccoc2)CC1`, the INHIBITION falls from 31.6% to 12.25%.

Going from `CSCCC1c2nc[nH]c2CCN1Cc1ccccc1C#N` (configuration not stated) to `CSCCC1c2nc[nH]c2CCN1Cc1ccccc1C(F)(F)F` (configuration not stated), the INHIBITION rises from 40.9% to 69.1%.

Going from `O=C(O)C1c2nc[nH]c2CCN1Cc1ccccc1-c1ccccc1` (configuration not stated) to `CSCCC1c2nc[nH]c2CCN1Cc1ccnc2ccccc12` (configuration not stated), the INHIBITION falls from 12.7% to -9.67%.

Compared with `CSCCC1c2nc[nH]c2CCN1Cc1cncn1C` (configuration not stated), `COc1ncccc1CN1CCc2[nH]cnc2C1CCSC` (configuration not stated) is lower in INHIBITION: 56.1% for the first, 33.4% for the second.

First: CCn1ncnc1CN1CCc2[nH]cnc2C1Cc1ccccc1 (configuration not stated)
Second: CCn1ncnc1CN1CCc2[nH]cnc2C1CCc1ccccc1 (configuration not stated)
The INHIBITION of the first is lower: -56.1% for the first, 1.94% for the second.

Going from `CSCCC1c2nc[nH]c2CCN1Cc1cc(Cl)ccc1O` (configuration not stated) to `Cc1cccc(N2CCN(C(=O)Cc3ccccc3O)C(C)C2)n1` (configuration not stated), the INHIBITION falls from 70.6% to 6.83%.

First: CCn1cc(NC(=O)C2CCC(=O)N2Cc2ccco2)cn1 (configuration not stated)
Second: CCn1cc(NC(=O)CCc2ccc3c(c2)OCCCO3)cn1
The INHIBITION of the first is lower: 20.4% for the first, 55.5% for the second.

First: CCc1noc(C2CC(=O)N(CCN(C)C)C2)n1 (configuration not stated)
Second: Cc1cc(C)n(CCC2CC(=O)Nc3cc4[nH]ncc4cc32)n1 (configuration not stated)
The INHIBITION of the first is higher: 35.1% for the first, 0.991% for the second.

First: COc1ccccc1C(=O)N1CCNCC1C(N)=O (configuration not stated)
Second: NC(=O)N1CCCC(C(=O)N2CCN(c3nsc4ccccc34)CC2)C1 (configuration not stated)
The INHIBITION of the first is lower: 9.2% for the first, 35.8% for the second.

Going from `CSCCC(C)(O)CNC(=O)c1ccsc1` (configuration not stated) to `CC(O)(CCc1ccccc1)CNC(=O)c1ccc(F)cc1` (configuration not stated), the INHIBITION rises from 8.61% to 26.8%.

First: Cn1cccc1CN1CCC2(CCCN(C(=O)c3cnccn3)C2)C1 (configuration not stated)
Second: CN1CC2(CCN(C(=O)c3ccc(-n4cnnc4)cc3Cl)CC2)OC1=O
The INHIBITION of the first is higher: 2.01% for the first, -6.01% for the second.

Going from `CCn1cc(NC(=O)NCc2ccc3c(c2)OCCO3)cn1` to `CCc1ccc(CNC(=O)Nc2cc(C)on2)s1`, the INHIBITION rises from 33% to 39.7%.

Going from `CCN(CC)C(=O)c1c(Br)cnn1CC` to `CC(=O)CSc1nc2c(cnn2CCO)c(=O)[nH]1`, the INHIBITION falls from 29.3% to -8.41%.

First: COc1c(CNC2CCCOc3ccccc32)c(C(C)C)nn1C (configuration not stated)
Second: CCc1nc2n(n1)CC(NCc1cnc(-c3ccccc3)nc1)CC2 (configuration not stated)
The INHIBITION of the first is lower: 15.3% for the first, 31.9% for the second.

First: Clc1ccc(C(CNCc2cccnc2)n2cccn2)cc1 (configuration not stated)
Second: CCCOc1ccc(CNCCn2cccn2)cc1
The INHIBITION of the first is lower: -4.56% for the first, 30.5% for the second.

Compared with `CCN1CC(C(=O)N2CCN(c3nsc4ccccc34)CC2)CCC1=O` (configuration not stated), `CC(C)N1CCCC(C(=O)N2CCN(c3nsc4ccccc34)CC2)C1` (configuration not stated) is higher in INHIBITION: 33.9% for the first, 58.5% for the second.

Compared with `Cc1cc(NC(=O)NCc2ccc(C)s2)no1`, `CNS(=O)(=O)c1ccc(CNC(=O)Nc2cc(C)on2)s1` is lower in INHIBITION: 56.8% for the first, 24.3% for the second.

First: Cc1cc(NC(=O)NCc2ccc(S(=O)(=O)N3CCCC3)s2)no1
Second: O=S(=O)(NCc1ccc(S(=O)(=O)N2CCCC2)s1)c1ccc(Cl)c(Cl)c1
The INHIBITION of the first is higher: 68% for the first, 40.6% for the second.

Going from `CC(=O)N1N=C(c2ccco2)OC1C(=O)NCCc1ccc(O)cc1` (configuration not stated) to `Cc1cnn(CCNCC(=O)N2CCN(c3ccccc3)CC2)c1`, the INHIBITION falls from 48% to -3.48%.

First: Cc1cc(C(=O)N(C)C)nc(C2(C)CCCN2c2ccnc(C)n2)n1 (configuration not stated)
Second: Cc1cc(-c2ccnn2C)nc(C2CCCN(S(C)(=O)=O)C2)n1 (configuration not stated)
The INHIBITION of the first is lower: -41.025% for the first, 16.99% for the second.

Going from `Cc1nc(C2(NCC(=O)NCCc3cccs3)CCCC2)no1` to `CC(=O)NC[C@]1(O)CCN(C(=O)c2ccc3c(c2)OCO3)C[C@H]1O`, the INHIBITION rises from -81.3% to 59%.

Going from `CCCn1cc(C(=O)NCc2nnc(-c3ccc(C)nc3)o2)c(C)n1` to `CCCC(=O)Nc1cc2c(cc1OC)NC(=O)CC2c1ccc(CC)o1` (configuration not stated), the INHIBITION rises from 14.6% to 49.6%.

Compared with `CN(Cc1ccc(C2CC(=O)Nc3cc4[nH]ncc4cc32)o1)S(C)(=O)=O` (configuration not stated), `CN(Cc1ccc(C2CC(=O)Nc3n[nH]cc32)o1)S(C)(=O)=O` (configuration not stated) is lower in INHIBITION: 70.2% for the first, -38.1% for the second.

Going from `COc1cc(C)c(C2CC(=O)Nc3cc(NS(C)(=O)=O)ccc32)cc1C` (configuration not stated) to `COc1ncccc1C1CC(=O)Nc2cc(NS(C)(=O)=O)ccc21` (configuration not stated), the INHIBITION rises from -5.22% to 10.1%.

Compared with `CCc1ccc(C2CC(=O)Nc3cc(NS(C)(=O)=O)ccc32)o1` (configuration not stated), `CCc1ccc(C2CC(=O)Nc3cc(OC)c(NS(C)(=O)=O)cc32)o1` (configuration not stated) is lower in INHIBITION: 85.3% for the first, 61.5% for the second.

Compared with `CCc1ccc(C2CC(=O)Nc3n[nH]cc32)o1` (configuration not stated), `CC(=O)N1CC(c2n[nH]c3ncccc23)C1` is higher in INHIBITION: 26.9% for the first, 27.6% for the second.

Compared with `CCCN(Cc1ccc(C#N)cc1)Cc1nnsc1Cl`, `CC(C)N(Cc1ccc(C#N)cc1)Cc1nnsc1Cl` is lower in INHIBITION: 52% for the first, 22.4% for the second.

First: CCCN(CCC)Cc1nnsc1Cl
Second: Cn1nc(C2CN(S(C)(=O)=O)C2)c2nccnc21
The INHIBITION of the first is lower: 10.8% for the first, 35.2% for the second.

Compared with `CCc1ccc2c(C3CN(S(C)(=O)=O)C3)ncn2c1`, `CS(=O)(=O)N1CC(c2ncn3ccccc23)C1` is higher in INHIBITION: 40.8% for the first, 70.4% for the second.

Going from `CN1CCC(c2n[nH]c3ncccc23)C1` (configuration not stated) to `CS(=O)(=O)N1CC(c2n[nH]c3ncccc23)C1`, the INHIBITION rises from -10.5% to 70.1%.

Compared with `CC(=O)NC[C@]1(O)CCN(C(=O)c2ccc(C)c(F)c2)C[C@H]1O`, `CN(Cc1cnn(C)c1)C(=O)C(c1ccccc1)N1CCSCC1` (configuration not stated) is lower in INHIBITION: -7.79% for the first, -13.4% for the second.

`CC(C)CC(C)N(C)C(=O)c1nc(S(C)(=O)=O)n2ccccc12` (configuration not stated) gave an INHIBITION of 1.8%.

From ChEMBL document CHEMBL4513216, “Probing the Open Global Health Chemical Diversity Library for Multistage-Active Starting Points for Next-Generation Antimalarials” (ACS Infect Dis, 2020)
